Assay results taken from PubChem BioAssay (NCATS).
Records with an inconclusive call do not appear. A call without a number means that no potency is given here. The source made the active and inactive calls. Calls come from the whole dose curve; as a rule, active = well fitted inhibition curve with a large enough effect; inconclusive = small, poorly fitted or top-dose-only effect; inactive = flat fitted curve, though single readings scatter.

Each compound was assayed against Aldehyde dehydrogenase, mitochondrial (Homo sapiens) (UniProt P05091) (assay: qHTS for Inhibitors of the Aldehyde Dehydrogenase Family (ALDH2) Primary screen (AID 2061308; note: nearly all actives have a fitted effect of over 55% in size)). Details: ALDH2 enzyme inhibition qHTS, 1536-well; series mostly up to 56 µM.

Row | Compound | Potency
1 | O=C1N[C@@H](Cc2ccccc2)CN2CCCC[C@@H]12 | inactive
2 | CC(=O)OC[C@]12[C@H](OC(C)=O)C(=O)[C@@H]3[C@@H](O)[C@@]14O[C@@]3(C)COC(=O)c1cccnc1[C@@H](C)[C@H](C)C(=O)O[C@@H]([C@H](OC(C)=O)[C@@H]2OC(C)=O)[C@]4(C)O | inactive
3 | CCCC[N+]1(C)[C@@H]2CC(OC(=O)[C@H](CO)c3ccccc3)C[C@H]1[C@@H]1O[C@@H]12 (stereo partly specified) | inactive
4 | CC(C)(C)NC[C@H](O)c1ccc(O)cc1Cl | inactive
5 | CCCCC1C(=O)NC(=O)N(C2CCCCC2)C1=O (stereo unspecified) | inactive
6 | C[C@H]1O[C@@H](O[C@H]2[C@@H](O)C[C@H](O[C@H]3[C@@H](O)C[C@H](O[C@H]4CC[C@@]5(C)[C@H](CC[C@@H]6[C@@H]5CC[C@]5(C)[C@@H](C7=CC(=O)OC7)CC[C@]65O)C4)O[C@@H]3C)O[C@@H]2C)C[C@H](O)[C@@H]1O | inactive
7 | CC1CCCC(=O)CCC/C=C/c2cc(O)cc(O)c2C(=O)O1 (stereo unspecified) | inactive
8 | CN1C(=O)C(Cc2ccc3ccccc3c2)N=C(c2ccc(O)cc2)c2cc(Cl)ccc21 (stereo unspecified) | inactive
9 | C[C@H]1C(=O)O[C@H]2[C@H](O)[C@]34C5OC(=O)[C@]3(O[C@@H]3OC(=O)[C@H](O)C34[C@H](C(C)(C)C)[C@H]5O)C12O (stereo partly specified) | inactive
10 | C=C1[C@@H](C)[C@H]2[C@H](Cc3ccccc3)NC(=O)[C@]23[C@H](OC(C)=O)/C=C/[C@](C)(O)C(=O)[C@@H](C)C/C=C/[C@H]3[C@@H]1O | inactive
11 | C[C@]12CC[C@H](O)C[C@@H]1CC[C@@H]1[C@@H]2CC[C@]2(C)[C@@H](C3=CC(=O)OC3)CC[C@]12O | inactive
